Type in all cases: functional
The target in test [1] is Solute carrier family 2, facilitated glucose transporter member 1 (Homo sapiens) (UniProt P11166). The experiment in a line: ST_JUDE_LEISH: Cytotoxicity at 2uM final concentration against transgenic Leishmania Mexicana promastigotes LmGLUT1 that are glucose transport deficient and complemented with the human glucose transporter GLUT1. Activity is measured by DNA content using SYBR green in vitro.

In test [2] the target is Hexose transporter 1 (Plasmodium falciparum) (UniProt O97467). The experiment in a line: ST_JUDE_LEISH: Cytotoxicity at 2uM final concentration against transgenic Leishmania Mexicana promastigotes LmPfHT that are glucose transport deficient and complemented with the Plasmodium falciparum hexose transporter. Activity is measured by DNA content using SYBR green in vitro.
The target in test [3] is Glucose transporter (Leishmania mexicana) (UniProt O61059). Nature of the test: ST_JUDE_LEISH: Cytotoxicity at 2uM final concentration against transgenic Leishmania Mexicana promastigotes LmGT2 that are glucose transport deficient and complemented with the L. Mexicana glucose transporter 2. Activity is measured by DNA content using SYBR green in vitro.

We go through 23 compounds from ChEMBL document CHEMBL3433997, “St. Jude Leishmania screening dataset” (2016).

Solute carrier family 2, facilitated glucose transporter member 1 (Homo sapiens), sequence (P11166 whole entry): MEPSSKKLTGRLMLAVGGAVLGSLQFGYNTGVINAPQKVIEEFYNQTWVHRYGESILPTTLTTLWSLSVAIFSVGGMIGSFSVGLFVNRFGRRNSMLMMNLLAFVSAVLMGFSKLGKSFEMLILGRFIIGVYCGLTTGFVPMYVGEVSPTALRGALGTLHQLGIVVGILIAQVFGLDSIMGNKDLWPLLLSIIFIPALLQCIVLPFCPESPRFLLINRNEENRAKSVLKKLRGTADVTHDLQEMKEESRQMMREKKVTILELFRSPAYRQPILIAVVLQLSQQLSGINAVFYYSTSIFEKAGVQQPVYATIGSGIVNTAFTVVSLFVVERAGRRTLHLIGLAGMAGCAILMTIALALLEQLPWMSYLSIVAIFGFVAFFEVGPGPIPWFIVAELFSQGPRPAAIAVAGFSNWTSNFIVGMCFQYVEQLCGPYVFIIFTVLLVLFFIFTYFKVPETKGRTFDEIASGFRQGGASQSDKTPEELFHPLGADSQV

As for `CN1CCN(c2ccc(-c3cccc(NC(=O)c4cccc([N+](=O)[O-])c4)c3)nn2)CC1`, the inhibition turned out to be 3.29% in test [1], 1.6% in test [2] and 1.84% in test [3].

Take `CCCCCC(C)N/C(=N/c1cccc(Cl)c1Cl)Nc1ccc(C#N)cc1O` (centres undefined): the inhibition amounted to 5.91% in test [1], 4.59% in test [2] and 2.7% in test [3].

Regarding `Cc1ccc(-n2c(C)cc(C(=O)CN3C(=O)NC(Cc4ccccc4)C3=O)c2C)cc1` (centres undefined), the inhibition in test [1] was 0.81%; in test [2], -1.87%; in test [3] it was 0.55%.

Consider `CN1CCN(Cc2cccc(-c3cc4nccc(Nc5ccc(Oc6ccccc6)cc5)c4cc3Cl)c2)CC1`, for which the inhibition in test [1] was -1.94%; in test [2], 0.9%; in test [3], 1.01%.

Regarding `COc1ccc(-c2nc3c(N)nc(N)nc3nc2-c2ccccc2Cl)cc1.COc1ccc(-c2nc3nc(N)nc(N)c3nc2-c2ccccc2Cl)cc1`, the inhibition worked out at 9.91% in test [1], 10.5% in test [2] and 6.97% in test [3].

For the compound `CC12CN3CC(C)(CN(C1)C3c1cc(Br)ccc1O)C2O` (centres undefined), the results for the inhibition in test [1], in test [2] and in test [3] were -3.78%, -1.64% and 4.22%, respectively.

For the compound `CC(=O)N(C)c1ccc(C(=O)Nc2cccc(-c3cccc(-c4nc5cccc(C)c5[nH]4)c3)c2)cc1`, the inhibition in test [1] is 3.67%; in test [2], 3.97%; in test [3] it was 0.08%.

For the compound `N#Cc1cc(C(=O)Nc2ccccc2)c(N)nc1SCC(=O)Nc1ccc(Br)cc1`, the inhibition was found to be 8.21% in test [1], 5.88% in test [2] and 4.96% in test [3].

On to `Cc1nc(N)nc(N)c1-c1ccc2ccccc2c1`, for which the results for the inhibition in test [1], in test [2] and in test [3] were -1.96%, -1.02% and -2.1%, respectively.

For the compound `CN1CCCN(c2ccnc3cc4c(cc23)N(C(=O)c2ccc(C(F)(F)F)cc2)CC4)CC1`, the results for the inhibition in test [1], in test [2] and in test [3] were 5.22%, 5.41% and 7.79%, respectively.

For `Cc1cc(N[C@@H](Cc2ccccc2)C(=O)Nc2ccccc2)nc(NCCc2ccccn2)n1`, the inhibition in test [1] came out at 4.62%; in test [2], 4.95%; in test [3], 3.53%.

For the compound `O=C(NC1CCCCC1)c1ccc(O)c(-c2cccc(C(F)(F)F)c2)c1`, the inhibition stood at 2.06% in test [1], 2% in test [2] and 1.27% in test [3].

Regarding `Cc1cccc2[nH]c(-c3cc(-c4cn[nH]c4)cnc3N)nc12`, the inhibition in test [1] was 2.56%; in test [2] it was 2.36%; in test [3], 2.33%.

Consider `CC(C)C[C@@H](/C=N/N1CCNC1=O)NC(=O)[C@H](CC(C)C)NC(=O)c1ccc(OCCN2CCOCC2)cc1`, for which the inhibition in test [1] came out at 0.84%; in test [2] it was 6.5%; in test [3] it was 0.69%.

Consider `CCc1nc(N)nc(N)c1CCCOc1ccccc1Cl`, for which the inhibition in test [1] was 3.15%; in test [2], 2.69%; in test [3], -0.4%.

Consider `Cc1cc(=O)c(-c2ccc(Oc3ccc(Cl)cc3Cl)cc2)c(C)[nH]1`, for which the figures for the inhibition in test [1], in test [2] and in test [3] were 2.15%, 3.32% and 1.9%, respectively.

For `Oc1cc(-c2nc(-c3ccccc3)[nH]c2-c2ccncc2)ccc1Cl`, the inhibition amounted to 4.1% in test [1], 1.67% in test [2] and 1.44% in test [3].

For `CC1(C)N=C(N)N=C(N)N1OCc1cccc(C#N)c1`, the inhibition in test [1] is 2.81%; in test [2], 0.82%; in test [3], 1.5%.

Turning to `CC(=O)Nc1cc(C(=O)Nc2cccc(-c3csc(-c4nc5ccccc5[nH]4)c3)c2)ccc1C`, the inhibition in test [1] was 10.5%; in test [2], 9.84%; in test [3], 9.18%.

`COC(=O)c1ccc2[nH]cc(C3CCN(CCC4CCN(C(=O)/C=C/c5ccc(Cl)c(Cl)c5)CC4)CC3)c2c1`: the figures for the inhibition in test [1], in test [2] and in test [3] were 6.59%, 4.72% and 5.91%, respectively.

As to `CCCCCCCN(Cc1ccc(OC(C)(C)C(=O)OCC)cc1)C(=O)Nc1ccccc1OC(F)(F)F`, the inhibition in test [1] was 0%; in test [2], -1.12%; in test [3], 1.43%.

As to `c1ccc(-c2[nH]c3ccccc3c2CN2CCC(N3CCCCC3)CC2)nc1`, the inhibition in test [1] is -2.72%; in test [2], -0.46%; in test [3], -1.64%.

As for `CC(C)C[C@@H](/C=N/NC(N)=O)NC(=O)[C@H](CC(C)C)NC(=O)[C@H](CC(C)C)NC(=O)OCc1ccccc1`, the figures for the inhibition in test [1], in test [2] and in test [3] were 5.02%, 6.9% and 4.41%, respectively.

What is called inhibition is the relative decrease from the control value, in per cent.
